Results on five compounds are retold here after PubChem BioAssay.

A short description of test [1]: small molecules captured by biotinylated probe aFSTL3 – biochemical, small-molecule microarray, fluorescence 635/667, stem cell growth factor project, primary screen (AID 1064).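 Note: measures binding of the biotinylated anti-FSTL3 antibody to printed compounds.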 The following applies: higher = more signal.
A short description of test [2]: binders from COS7 lysate, DM2A8 probe, primary screen, torsin A project, cell lysate, small-molecule microarray, fluorescence 635/667 (AID 1065). Particulars: higher = more signal, COS7 lysate expressing mutant human TOR1A.
A short description of test [3]: small molecules captured by biotinylated probe aFGF2 – biochemical, small-molecule microarray, fluorescence 635/667, stem cell growth factor project, primary screen (AID 1067).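 Note: measures binding of biotinylated aFGF2 protein to printed compounds on slides; z-score merges feature fluorescence and signal-to-noise across triplicate slides.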 Particulars: higher = more signal.
The nature of test [4]: small molecules captured by biotinylated probe aFGF10 – biochemical, small-molecule microarray, fluorescence 635/667, stem cell growth factor project, primary screen (AID 1071).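 Note: score merges 667 nm spot intensity and signal to noise from triplicate slides.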 Particulars: higher = more signal.
The target in test [5] is Neurogenic locus notch homolog protein 2 (Homo sapiens) (UniProt Q04721). The test can be described thus: small molecules binding Notch2 protein – biochemical, small-molecule microarray, 635 nm fluorescence, stem cell growth factors, primary screen (AID 1073). Particulars: higher = more signal.
Test [6] concerns the target Pro-neuregulin-1, membrane-bound isoform (Homo sapiens) (UniProt Q02297). The test can be described thus: small molecules binding neuregulin-1 protein – biochemical, small-molecule microarray, fluorescence 635/667, psychiatric disease protein project, primary screen (AID 1075).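 Note: score combines 667 nm spot fluorescence with signal to noise.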 Particulars: NRG1 binding, 635 nm fluorescence, higher = more signal.
In test [7] the test system is Neuregulin-1 EGF-like domain. The test can be described thus: small molecules binding NRG1 EGF domain – biochemical, small-molecule microarray, 635 nm fluorescence, primary screen (AID 1081).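 Note: binding of the protein to compounds printed on small-molecule microarray slides.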 The following applies: higher = more signal.
A short description of test [8]: FRG1 expression reporter modulators in myotubes – cell-based, C2C12 myotubes, firefly/Renilla luciferase, luminescence, FRG1 inhibition for FSHD, primary screen (AID 1084). Particulars: FRG1 promoter luciferase, higher = more signal, called active from +8 up or from −8 down.
Test [9] is described as follows: small molecules captured by biotinylated probe aFST – biochemical, small-molecule microarray, fluorescence 635/667, stem cell growth factor project, primary screen (AID 1086).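 Note: score merges 667 nm fluorescence with signal-to-noise of each printed compound spot.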 Particulars: higher = more signal.
A short description of test [10]: binders of probe aHhip on microarray, primary screen, stem cell growth factor project, biochemical, small-molecule microarray, fluorescence 635/667 (AID 1087).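 Note: score merges spot fluorescence at 667nm with spot signal to noise ratio.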 Particulars: higher = more signal.
The subject of test [11] is PRMT1 (protein arginine N-methyltransferase 1). The test can be described thus: small molecules binding arginine methyltransferase PRMT1 – biochemical, small-molecule microarray, 635 nm fluorescence, primary screen (AID 1088).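 Note: binding of Prmt1 protein to compounds spotted on small-molecule microarray slides.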 Particulars: higher = more signal.
A short description of test [12]: growth effects on S. cerevisiae YJM789 – YJM789 clinical isolate, OD600, 24 h, basal, primary screen (AID 1089).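 Note: growth of clinical yeast isolate S. cerevisiae YJM 789 seeded 1000 cells per well; test concentration not given here.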 Particulars: higher = more signal, called active from +8 up or from −8 down.
Test [13] in a line: S. pombe growth modifiers, basal conditions – strain 972, OD600, 24 h, no modulator, primary screen (AID 1090).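 Note: basal condition with compound alone and no growth modifier present; test concentration not given here.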 The following applies: S. pombe 972 growth, higher = more signal, called active from +8 up or from −8 down.
Test [14] in a line: budding yeast growth modifiers under rapamycin – strain BY4716, OD600, 96 h, primary screen (AID 1091). Note: test concentration not given here. The following applies: S. cerevisiae BY4716 + rapamycin, higher = more signal, called active from +8 up or from −8 down.
Test [15] addresses Torsin-1A-interacting protein 2 (Homo sapiens) (UniProt Q8NFQ8). Nature of the test: small molecules binding lysate-expressed LULL1 – cell lysate, human LULL1 lysate, 635/667 nm fluorescence, primary screen (AID 1092).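 Note: probe is lysate of COS7 cells overexpressing human LULL1; score merges per-feature 667 nm fluorescence with signal-to-noise.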 Particulars: small-molecule microarray, hLULL1 lysate binding, 635 nm fluorescence; higher = more signal.
Test [16] in a line: optical density change of DRC41 E. coli – strain DRC41, OD650, 24 h, E. coli filamentation project, primary screen (AID 1093).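 Note: MC1000 strain lacking acrAB efflux and sulA so SOS filamentation is blocked; test concentration not given here.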 The following applies: E. coli DRC41 growth, higher = more signal, called active from +8 up or from −8 down.
Test [17] can be described thus: probe aLefty2 binding to arrayed compounds – biochemical, biotinylated probe, 635/667 nm fluorescence, primary screen (AID 1094).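 Note: score merges spot fluorescence near 667 nm with spot signal-to-noise ratio.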 The following applies: small-molecule microarray, higher = more signal.
Test [18] deals with Noggin (protein binding on small-molecule microarray). The test can be described thus: small molecules binding Noggin protein – biochemical, 635/667 nm fluorescence, primary screen (AID 1095).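 Note: score merges 667 nm feature fluorescence with signal to noise over triplicate slides.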 The following applies: 635 nm fluorescence, higher = more signal.
Test [19] has as its target Neurogenic locus notch homolog protein 3 (Homo sapiens) (UniProt Q9UM47). Nature of the test: small molecules binding NOTCH3 protein – biochemical, 635/667 nm fluorescence, primary screen (AID 1096). Particulars: small-molecule microarray, 635 nm fluorescence, higher = more signal.
The nature of test [20]: probe aEGFR binding to arrayed compounds – biochemical, biotinylated probe, 635/667 nm fluorescence, primary screen (AID 1097).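 Note: probe is a biotinylated anti-EGFR antibody binding compounds printed on slides; score combines fluorescence near 667 nm and signal to noise of each spot.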 Particulars: small-molecule microarray, higher = more signal.

Calls of active or inactive are those of the source.

Pro-neuregulin-1, membrane-bound isoform (Homo sapiens), sequence (Q02297 whole entry, looked up, the tested form may be a part, canonical isoform): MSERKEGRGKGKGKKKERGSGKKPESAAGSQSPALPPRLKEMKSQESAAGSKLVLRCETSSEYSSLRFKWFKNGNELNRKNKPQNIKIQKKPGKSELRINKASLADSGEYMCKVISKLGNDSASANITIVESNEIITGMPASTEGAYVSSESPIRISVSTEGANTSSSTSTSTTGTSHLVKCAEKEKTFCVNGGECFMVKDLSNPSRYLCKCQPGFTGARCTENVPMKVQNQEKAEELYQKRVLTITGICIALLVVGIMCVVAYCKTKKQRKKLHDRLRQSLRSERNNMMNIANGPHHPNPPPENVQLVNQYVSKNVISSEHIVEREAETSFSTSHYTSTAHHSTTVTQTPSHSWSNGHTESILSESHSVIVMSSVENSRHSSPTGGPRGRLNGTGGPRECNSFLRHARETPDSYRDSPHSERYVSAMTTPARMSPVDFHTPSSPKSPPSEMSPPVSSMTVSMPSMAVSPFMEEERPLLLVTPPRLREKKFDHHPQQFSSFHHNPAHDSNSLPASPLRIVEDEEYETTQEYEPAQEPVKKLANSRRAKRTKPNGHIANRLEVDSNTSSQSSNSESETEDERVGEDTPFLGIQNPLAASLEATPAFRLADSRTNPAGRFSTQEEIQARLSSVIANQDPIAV
Neurogenic locus notch homolog protein 3 (Homo sapiens), sequence (Q9UM47 whole entry, looked up): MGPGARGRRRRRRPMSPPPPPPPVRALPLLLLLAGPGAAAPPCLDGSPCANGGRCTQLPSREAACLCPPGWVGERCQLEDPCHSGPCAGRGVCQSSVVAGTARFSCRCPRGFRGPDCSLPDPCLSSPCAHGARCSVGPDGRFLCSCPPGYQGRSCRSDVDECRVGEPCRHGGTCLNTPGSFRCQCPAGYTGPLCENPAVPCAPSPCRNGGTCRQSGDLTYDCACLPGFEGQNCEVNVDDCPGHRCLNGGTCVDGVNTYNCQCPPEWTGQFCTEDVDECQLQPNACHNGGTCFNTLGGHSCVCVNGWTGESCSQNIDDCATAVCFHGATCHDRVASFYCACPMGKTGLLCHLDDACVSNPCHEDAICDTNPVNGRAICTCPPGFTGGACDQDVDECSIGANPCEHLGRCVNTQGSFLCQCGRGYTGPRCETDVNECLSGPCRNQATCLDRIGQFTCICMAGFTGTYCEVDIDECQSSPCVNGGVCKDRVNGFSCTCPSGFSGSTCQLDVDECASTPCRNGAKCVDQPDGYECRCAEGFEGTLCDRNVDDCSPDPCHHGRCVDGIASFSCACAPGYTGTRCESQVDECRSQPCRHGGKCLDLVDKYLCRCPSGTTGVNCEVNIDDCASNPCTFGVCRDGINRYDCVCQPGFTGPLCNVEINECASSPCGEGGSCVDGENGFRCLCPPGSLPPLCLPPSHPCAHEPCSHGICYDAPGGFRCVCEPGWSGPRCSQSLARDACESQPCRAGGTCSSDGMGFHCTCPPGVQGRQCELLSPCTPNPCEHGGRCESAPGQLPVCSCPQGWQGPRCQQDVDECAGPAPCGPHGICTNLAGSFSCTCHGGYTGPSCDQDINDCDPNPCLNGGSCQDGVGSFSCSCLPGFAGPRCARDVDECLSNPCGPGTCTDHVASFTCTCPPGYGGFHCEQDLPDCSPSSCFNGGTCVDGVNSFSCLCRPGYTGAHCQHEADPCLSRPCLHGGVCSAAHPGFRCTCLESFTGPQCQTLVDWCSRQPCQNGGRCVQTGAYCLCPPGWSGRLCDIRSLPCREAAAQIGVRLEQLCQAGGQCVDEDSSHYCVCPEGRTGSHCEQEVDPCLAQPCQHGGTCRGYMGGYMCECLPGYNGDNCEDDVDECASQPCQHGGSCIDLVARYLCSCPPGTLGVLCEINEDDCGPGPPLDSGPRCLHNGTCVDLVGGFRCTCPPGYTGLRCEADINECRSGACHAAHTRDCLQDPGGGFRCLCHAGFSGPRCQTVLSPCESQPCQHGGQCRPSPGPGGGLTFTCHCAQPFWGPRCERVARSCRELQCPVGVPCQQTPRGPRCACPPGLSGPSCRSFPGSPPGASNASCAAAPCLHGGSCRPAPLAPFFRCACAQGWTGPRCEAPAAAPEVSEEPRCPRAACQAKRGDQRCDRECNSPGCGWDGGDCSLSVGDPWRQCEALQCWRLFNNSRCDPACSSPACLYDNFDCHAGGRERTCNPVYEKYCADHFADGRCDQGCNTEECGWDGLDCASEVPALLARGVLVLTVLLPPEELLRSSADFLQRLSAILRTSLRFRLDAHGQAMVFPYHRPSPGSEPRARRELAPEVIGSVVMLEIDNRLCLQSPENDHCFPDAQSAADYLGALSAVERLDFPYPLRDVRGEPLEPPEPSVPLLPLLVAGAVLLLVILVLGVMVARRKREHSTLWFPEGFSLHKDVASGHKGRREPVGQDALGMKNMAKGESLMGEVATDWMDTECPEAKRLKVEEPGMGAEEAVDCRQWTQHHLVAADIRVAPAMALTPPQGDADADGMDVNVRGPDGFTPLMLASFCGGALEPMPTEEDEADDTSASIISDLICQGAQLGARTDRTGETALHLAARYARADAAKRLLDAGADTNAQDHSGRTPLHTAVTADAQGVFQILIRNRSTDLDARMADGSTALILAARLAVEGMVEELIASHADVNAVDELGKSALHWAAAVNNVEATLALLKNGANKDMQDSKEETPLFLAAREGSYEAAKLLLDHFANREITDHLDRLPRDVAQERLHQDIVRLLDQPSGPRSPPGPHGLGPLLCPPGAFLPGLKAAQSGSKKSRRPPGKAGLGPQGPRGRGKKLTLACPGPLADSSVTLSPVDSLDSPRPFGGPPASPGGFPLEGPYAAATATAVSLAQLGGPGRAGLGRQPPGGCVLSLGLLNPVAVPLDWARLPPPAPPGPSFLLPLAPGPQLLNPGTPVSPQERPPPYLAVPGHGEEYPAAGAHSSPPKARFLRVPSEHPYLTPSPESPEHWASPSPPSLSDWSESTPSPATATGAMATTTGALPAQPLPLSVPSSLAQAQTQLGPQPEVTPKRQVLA
Torsin-1A-interacting protein 2 (Homo sapiens), sequence (Q8NFQ8 whole entry, looked up): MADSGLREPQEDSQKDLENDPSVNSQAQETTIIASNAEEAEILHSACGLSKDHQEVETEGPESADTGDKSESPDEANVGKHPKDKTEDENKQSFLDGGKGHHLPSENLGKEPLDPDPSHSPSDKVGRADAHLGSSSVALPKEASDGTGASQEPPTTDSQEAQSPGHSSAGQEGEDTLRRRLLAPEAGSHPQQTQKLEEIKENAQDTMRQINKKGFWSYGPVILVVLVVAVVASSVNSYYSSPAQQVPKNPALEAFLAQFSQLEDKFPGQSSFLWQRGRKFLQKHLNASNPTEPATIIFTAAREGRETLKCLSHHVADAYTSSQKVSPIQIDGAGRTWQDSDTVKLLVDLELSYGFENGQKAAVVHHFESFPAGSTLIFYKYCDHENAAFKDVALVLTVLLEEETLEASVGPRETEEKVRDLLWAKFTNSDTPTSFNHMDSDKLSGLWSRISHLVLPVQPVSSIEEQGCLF

For `CCCCC(=C=CC[C@H](O)c1ccc(OCCO)cc1)C[C@H](O)COCc1ccccc1`, the composite z-score in test [1] was -0.117; in test [2] it was -0.366; in test [3], -0.0409; in [4], 0.692; in test [5] it was -0.238; in [6] it was 1.06. The composite z-score in [7] was 0.879; in test [9] it was -0.0834; in test [10], 0.152; in test [11], 0.857; in [15] it was 1.36; in [17], -0.116. For the same compound, the composite z-score is 0.395 in test [18], -0.36 in [19] and 0.0028 in [20]. The z-score was -0.947 (inactive) in test [8]; 0.85 (inactive) in [12]; -1.43 (inactive) in test [13]; -0.374 (inactive) in test [14]; 0.125 (inactive) in [16].

On to `C=CC1c2cc(O)c(OC)cc2CCN1Cc1ccc([N+](=O)[O-])o1` (stereo not given), for which the composite z-score in [1] is 0.29; in [2], 0.381; in test [3], -0.0156; in test [4], 0.673; in [5], 1.12; in test [6] it was 1.64. For the same compound, the composite z-score in test [7] was 1.09; in [9], 0.457; in test [10], 0.245; in test [11] it was -0.047; in test [15], 2.77; in test [17], 0.0761. Further, the composite z-score in [18] was -0.273; in test [19], 0.606; in test [20] it was 0.0779. Also, the z-score in [8] was -0.0303 (inactive); in test [12], 0.994 (inactive); in test [13], -0.61 (inactive); in test [14], 0.757 (inactive); in test [16], 0.694 (inactive).

`CC(C)C(=C=CC[C@@H](O)c1cccc(OCCO)c1)C[C@@H](O)COCc1ccccc1`: the composite z-score is -0.0972 in test [1]; -0.254 in test [2]; -0.0835 in test [3]; 0.45 in [4]; -0.554 in test [5]; -0.0802 in [6]. Moreover, the composite z-score in test [7] was -0.547; in test [9] it was 0.182; in [10], -0.188; in test [11] it was 0.566; in test [15] it was 0.493; in test [17], -0.133. In addition, the composite z-score in test [18] is 0.573; in [19], 0.541; in test [20], -0.203. Moreover, the z-score in test [8] is -2.12 (inactive); in [12] it was -0.978 (inactive); in test [13], -1.55 (inactive); in test [14] it was -0.845 (inactive); in [16], 1.61 (inactive).

Regarding `O=C1C[C@@](C(=O)NCc2ccccc2)(c2ccc([N+](=O)[O-])cc2)[C@@H](c2ccc(CO)cc2I)N1CC12CC3CC(CC(C3)C1)C2`, the composite z-score was -0.262 in test [1]; 0.656 in [2]; -0.0412 in [3]; 0.831 in test [4]; 1.2 in test [5]; 0.656 in test [6]. The composite z-score in test [7] came out at 1.15; in test [9] it was 0.572; in [10], 0.261; in [11] it was 1.55; in [15], 2.61; in test [17] it was 0.0578. The composite z-score was determined as 1.8 in test [18], 1.09 in test [19] and 0.0042 in test [20]. The z-score was -1.32 (inactive) in test [8]; -0.369 (inactive) in test [12]; -0.613 (inactive) in [13]; 2.84 (inactive) in test [14]; -0.343 (inactive) in [16].

Consider `CCCCCN1CC=CC23O[C@@H]4/C=C\CCC(C)OC(=O)C4[C@H]2C(=O)N(CCCCCCO)[C@@H]3C1=O` (stereo not given in full), for which the composite z-score in test [1] is -0.146; in [2], -0.355; in [3], -0.129; in test [4] it was -0.248; in test [5], -0.641; in test [6], 1.89. For the same compound, the composite z-score in [7] was 1.4; in [9], -0.183; in test [10] it was -0.0994; in test [11], 0.523; in test [15] it was 1.79; in test [17] it was -0.119. Moreover, the composite z-score was 0.296 in test [18], 0.109 in test [19] and -0.126 in [20]. Besides, the z-score was -0.0224 (inactive) in [8]; 0.735 (inactive) in test [12]; 0.157 (inactive) in test [13]; -0.635 (inactive) in [14]; 1.24 (inactive) in test [16].
